Measured values taken from PMC7862700, “An all-to-all approach to the identification of sequence-specific readers for epigenetic DNA modifications on cytosine”.

Assays:
Assay in all cases: DAPPL (digital affinity profiling via proximity ligation, sequencing); 10 mM Tris-HCl pH 7.5, 50 mM NaCl, 1 mM DTT, 4% glycerol, room temperature, 30 min; GST-TFs on glutathione beads, 16-mer random dsDNA library, 0.1% formaldehyde crosslink after washing; high values mean tight binding
Conditions in all cases: protein: recombinant; tags: N-terminal GST; dsDNA, one strand shown
FLI1 = biological target: T1, FLI1 (Homo sapiens, UniProt Q01543 1-452)
T1 sequence: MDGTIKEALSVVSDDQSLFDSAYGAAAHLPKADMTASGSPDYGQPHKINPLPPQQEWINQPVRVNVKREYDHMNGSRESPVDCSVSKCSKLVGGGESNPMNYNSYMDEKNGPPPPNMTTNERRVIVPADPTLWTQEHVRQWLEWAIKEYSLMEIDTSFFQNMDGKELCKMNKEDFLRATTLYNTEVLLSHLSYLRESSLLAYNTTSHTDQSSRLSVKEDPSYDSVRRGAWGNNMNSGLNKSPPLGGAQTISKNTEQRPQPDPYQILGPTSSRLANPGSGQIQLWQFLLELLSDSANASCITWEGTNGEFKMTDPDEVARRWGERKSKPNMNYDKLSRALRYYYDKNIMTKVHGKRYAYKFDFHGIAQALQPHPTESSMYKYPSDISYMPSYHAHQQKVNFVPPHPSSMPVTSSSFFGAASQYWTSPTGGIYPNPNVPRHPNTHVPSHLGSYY
Summary of the method: (§1)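 Sequencing on an Illumina NextSeq500 followed washing, crosslinking with 0.1% formaldehyde, proximity ligation (BsaI/T4 ligase, 1 h, 37 °C) and PCR amplification of pools that had been incubated for 30 min at room temperature with 200 nmole of a random double-stranded 16-mer DNA library in Tris/NaCl/DTT/glycerol buffer. Each pool held DNA-barcoded human transcription factors, expressed in yeast as GST fusions and captured on glutathione beads, plus a tag-only sample. Binding signal is a hexamer's read frequency for a factor divided by its frequency in the tag-only sample.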

ELK1 = biological target: T2, ELK1 (Homo sapiens, UniProt P19419 1-428)
T2 sequence: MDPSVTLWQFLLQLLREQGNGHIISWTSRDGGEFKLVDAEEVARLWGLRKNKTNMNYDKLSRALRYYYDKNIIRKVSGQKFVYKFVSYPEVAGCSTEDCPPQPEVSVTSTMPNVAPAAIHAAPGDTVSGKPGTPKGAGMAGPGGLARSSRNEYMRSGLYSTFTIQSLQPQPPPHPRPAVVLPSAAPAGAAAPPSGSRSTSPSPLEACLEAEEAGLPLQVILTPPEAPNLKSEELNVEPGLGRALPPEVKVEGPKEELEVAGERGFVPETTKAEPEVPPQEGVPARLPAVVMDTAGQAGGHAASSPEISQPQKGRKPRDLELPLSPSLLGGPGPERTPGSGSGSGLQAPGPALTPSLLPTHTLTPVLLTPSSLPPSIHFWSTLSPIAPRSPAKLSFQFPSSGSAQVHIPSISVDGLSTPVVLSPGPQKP
Summary of the method: as §1

GABPA = biological target: T3, GABPA (Homo sapiens, UniProt Q06546 1-454)
T3 sequence: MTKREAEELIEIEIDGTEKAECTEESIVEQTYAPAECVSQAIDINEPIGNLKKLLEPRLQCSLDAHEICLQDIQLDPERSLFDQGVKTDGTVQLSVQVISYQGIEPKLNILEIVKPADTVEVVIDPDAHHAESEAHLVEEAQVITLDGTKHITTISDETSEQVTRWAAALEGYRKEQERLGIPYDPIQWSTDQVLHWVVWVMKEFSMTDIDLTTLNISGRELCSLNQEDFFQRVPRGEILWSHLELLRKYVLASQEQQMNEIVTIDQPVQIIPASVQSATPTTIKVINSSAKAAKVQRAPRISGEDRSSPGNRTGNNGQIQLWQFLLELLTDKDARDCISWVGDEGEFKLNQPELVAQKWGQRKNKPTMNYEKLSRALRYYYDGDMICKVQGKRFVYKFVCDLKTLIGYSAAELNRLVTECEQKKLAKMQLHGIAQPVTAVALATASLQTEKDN
Summary of the method: as §1

ERG = biological target: T4, ERG (Homo sapiens, UniProt P11308 1-479)
T4 sequence: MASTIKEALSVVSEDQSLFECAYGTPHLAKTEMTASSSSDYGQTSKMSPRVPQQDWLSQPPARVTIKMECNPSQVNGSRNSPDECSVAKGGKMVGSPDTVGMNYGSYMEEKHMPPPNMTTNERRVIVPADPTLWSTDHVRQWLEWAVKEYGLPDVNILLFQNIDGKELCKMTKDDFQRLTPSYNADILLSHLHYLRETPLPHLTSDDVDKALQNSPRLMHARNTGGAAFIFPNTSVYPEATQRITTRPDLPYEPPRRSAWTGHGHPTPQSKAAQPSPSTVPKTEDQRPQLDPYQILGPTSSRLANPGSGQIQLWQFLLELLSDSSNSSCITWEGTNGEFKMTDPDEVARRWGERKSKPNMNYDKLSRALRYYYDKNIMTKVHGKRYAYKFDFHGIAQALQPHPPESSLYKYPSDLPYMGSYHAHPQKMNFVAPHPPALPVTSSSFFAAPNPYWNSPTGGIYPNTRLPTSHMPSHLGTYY
Summary of the method: as §1

ELF1 = ELF1 (Homo sapiens, UniProt P32519 1-619)
Chain of ELF1 (P32519 whole entry): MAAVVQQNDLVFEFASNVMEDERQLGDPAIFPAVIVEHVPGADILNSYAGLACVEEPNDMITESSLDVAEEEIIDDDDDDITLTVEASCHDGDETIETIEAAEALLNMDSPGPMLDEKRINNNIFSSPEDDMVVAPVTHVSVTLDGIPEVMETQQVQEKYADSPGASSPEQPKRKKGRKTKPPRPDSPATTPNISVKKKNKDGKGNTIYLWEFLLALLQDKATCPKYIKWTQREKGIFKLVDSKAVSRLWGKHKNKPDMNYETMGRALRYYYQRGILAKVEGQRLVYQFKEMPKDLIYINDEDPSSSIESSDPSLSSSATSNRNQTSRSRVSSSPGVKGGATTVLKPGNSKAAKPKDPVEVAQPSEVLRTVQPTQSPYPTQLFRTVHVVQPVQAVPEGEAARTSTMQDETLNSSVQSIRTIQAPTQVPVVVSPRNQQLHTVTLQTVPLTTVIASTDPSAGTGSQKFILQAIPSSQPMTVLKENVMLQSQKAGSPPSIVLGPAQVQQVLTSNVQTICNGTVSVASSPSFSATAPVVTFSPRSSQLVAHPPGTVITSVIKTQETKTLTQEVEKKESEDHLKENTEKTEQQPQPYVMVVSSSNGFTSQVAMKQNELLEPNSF
Summary of the method: as §1

EHF = biological target: T5, EHF (Homo sapiens, UniProt Q9NZC4 1-300)
T5 sequence: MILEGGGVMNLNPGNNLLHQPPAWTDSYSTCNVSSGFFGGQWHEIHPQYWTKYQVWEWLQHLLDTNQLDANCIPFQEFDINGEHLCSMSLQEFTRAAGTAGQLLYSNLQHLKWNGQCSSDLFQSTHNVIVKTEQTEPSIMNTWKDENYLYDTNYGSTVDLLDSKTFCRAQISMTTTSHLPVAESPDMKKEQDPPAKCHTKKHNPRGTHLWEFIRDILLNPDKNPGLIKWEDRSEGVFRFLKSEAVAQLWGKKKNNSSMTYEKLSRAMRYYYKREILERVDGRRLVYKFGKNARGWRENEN
Summary of the method: as §1

SPI1 = SPI1 (Homo sapiens, UniProt P17947 1-270)
Summary of the method: as §1

SPIB = SPIB (Homo sapiens, UniProt Q01892 1-262)
Chain of SPIB (Q01892 whole entry): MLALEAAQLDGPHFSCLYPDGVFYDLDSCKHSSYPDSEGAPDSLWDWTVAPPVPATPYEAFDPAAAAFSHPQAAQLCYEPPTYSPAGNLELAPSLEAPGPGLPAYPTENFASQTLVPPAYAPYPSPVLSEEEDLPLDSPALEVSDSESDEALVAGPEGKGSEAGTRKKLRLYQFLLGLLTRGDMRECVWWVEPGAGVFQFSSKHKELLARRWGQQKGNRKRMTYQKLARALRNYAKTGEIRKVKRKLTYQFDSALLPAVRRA
Summary of the method: as §1

ELK3 = biological target: T6, ELK3 (Homo sapiens, UniProt P41970 1-407)
T6 sequence: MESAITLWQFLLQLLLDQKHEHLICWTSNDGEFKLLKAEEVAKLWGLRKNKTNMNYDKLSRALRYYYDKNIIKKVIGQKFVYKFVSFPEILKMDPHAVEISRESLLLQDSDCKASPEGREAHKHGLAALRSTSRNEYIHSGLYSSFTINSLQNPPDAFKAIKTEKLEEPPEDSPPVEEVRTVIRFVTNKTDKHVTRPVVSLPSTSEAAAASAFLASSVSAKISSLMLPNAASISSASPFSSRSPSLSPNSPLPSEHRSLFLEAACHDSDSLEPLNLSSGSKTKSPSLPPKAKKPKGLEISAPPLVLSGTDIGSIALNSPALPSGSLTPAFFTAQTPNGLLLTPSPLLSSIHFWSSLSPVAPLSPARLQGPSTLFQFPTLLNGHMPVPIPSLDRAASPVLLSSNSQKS
Summary of the method: as §1

In the case of CTTATC, the binding signal (FLI1) is reported as 1.18 fold enrichment (6-mer frequency, TF over GST control), the binding signal (ELK1) is reported as 1.15 fold enrichment (6-mer frequency, TF over GST control) and the binding signal (GABPA) is reported as 1.16 fold enrichment (6-mer frequency, TF over GST control). The binding signal (ERG) was 1.1 fold enrichment (6-mer frequency, TF over GST control), the binding signal (ELF1) was 1.21 fold enrichment (6-mer frequency, TF over GST control) and the binding signal (EHF) was 1.08 fold enrichment (6-mer frequency, TF over GST control). For the same sequence, the binding signal (SPI1) was 1.2 fold enrichment (6-mer frequency, TF over GST control), the binding signal (SPIB) was 1.21 fold enrichment (6-mer frequency, TF over GST control) and the binding signal (ELK3) was 1.09 fold enrichment (6-mer frequency, TF over GST control).
With CGATTA the binding signal (FLI1) was 1.15 fold enrichment (6-mer frequency, TF over GST control), the binding signal (ELK1) was 1.07 fold enrichment (6-mer frequency, TF over GST control) and the binding signal (GABPA) was 1.17 fold enrichment (6-mer frequency, TF over GST control). For the same sequence, the binding signal (ERG) was 1.16 fold enrichment (6-mer frequency, TF over GST control), the binding signal (ELF1) was 1.15 fold enrichment (6-mer frequency, TF over GST control) and the binding signal (EHF) was 1.11 fold enrichment (6-mer frequency, TF over GST control). The binding signal (SPI1) was 1.09 fold enrichment (6-mer frequency, TF over GST control), the binding signal (SPIB) was 1.13 fold enrichment (6-mer frequency, TF over GST control) and the binding signal (ELK3) was 1.19 fold enrichment (6-mer frequency, TF over GST control).
TTTAAA was tested, and the binding signal (FLI1) was 1.27 fold enrichment (6-mer frequency, TF over GST control), the binding signal (ELK1) was 1.26 fold enrichment (6-mer frequency, TF over GST control) and the binding signal (GABPA) was 1.19 fold enrichment (6-mer frequency, TF over GST control). The binding signal (ERG) was 1.2 fold enrichment (6-mer frequency, TF over GST control), the binding signal (ELF1) was 1.29 fold enrichment (6-mer frequency, TF over GST control) and the binding signal (EHF) was 1.21 fold enrichment (6-mer frequency, TF over GST control). For the same sequence, the binding signal (SPI1) was 1.31 fold enrichment (6-mer frequency, TF over GST control), the binding signal (SPIB) was 1.17 fold enrichment (6-mer frequency, TF over GST control) and the binding signal (ELK3) was 1.32 fold enrichment (6-mer frequency, TF over GST control).
For TGGCTA, the binding signal (FLI1) was 1.15 fold enrichment (6-mer frequency, TF over GST control), the binding signal (ELK1) was 1.23 fold enrichment (6-mer frequency, TF over GST control) and the binding signal (GABPA) was 1.24 fold enrichment (6-mer frequency, TF over GST control). The binding signal (ERG) was 1.17 fold enrichment (6-mer frequency, TF over GST control), the binding signal (ELF1) was 1.22 fold enrichment (6-mer frequency, TF over GST control) and the binding signal (EHF) was 1.19 fold enrichment (6-mer frequency, TF over GST control). For the same sequence, the binding signal (SPI1) was 1.2 fold enrichment (6-mer frequency, TF over GST control), the binding signal (SPIB) was 1.31 fold enrichment (6-mer frequency, TF over GST control) and the binding signal (ELK3) was 1.14 fold enrichment (6-mer frequency, TF over GST control).
ACATTA was tested, and the binding signal (FLI1) was 1.17 fold enrichment (6-mer frequency, TF over GST control), the binding signal (ELK1) was 1.16 fold enrichment (6-mer frequency, TF over GST control) and the binding signal (GABPA) was 1.17 fold enrichment (6-mer frequency, TF over GST control). The binding signal (ERG) was 1.08 fold enrichment (6-mer frequency, TF over GST control), the binding signal (ELF1) was 1.19 fold enrichment (6-mer frequency, TF over GST control) and the binding signal (EHF) was 1.17 fold enrichment (6-mer frequency, TF over GST control). The binding signal (SPI1) was 1.06 fold enrichment (6-mer frequency, TF over GST control), the binding signal (SPIB) was 1.2 fold enrichment (6-mer frequency, TF over GST control) and the binding signal (ELK3) was 1.08 fold enrichment (6-mer frequency, TF over GST control).
With TCTCTG the binding signal (FLI1) was 1.67 fold enrichment (6-mer frequency, TF over GST control), the binding signal (ELK1) was 1.67 fold enrichment (6-mer frequency, TF over GST control) and the binding signal (GABPA) was 1.47 fold enrichment (6-mer frequency, TF over GST control). For the same sequence, the binding signal (ERG) was 1.56 fold enrichment (6-mer frequency, TF over GST control), the binding signal (ELF1) was 1.66 fold enrichment (6-mer frequency, TF over GST control) and the binding signal (EHF) was 1.62 fold enrichment (6-mer frequency, TF over GST control). For the same sequence, the binding signal (SPI1) was 1.52 fold enrichment (6-mer frequency, TF over GST control), the binding signal (SPIB) was 1.5 fold enrichment (6-mer frequency, TF over GST control) and the binding signal (ELK3) was 1.52 fold enrichment (6-mer frequency, TF over GST control).
For CCTATC, the binding signal (FLI1) was 1.27 fold enrichment (6-mer frequency, TF over GST control), the binding signal (ELK1) was 1.27 fold enrichment (6-mer frequency, TF over GST control) and the binding signal (GABPA) was 1.13 fold enrichment (6-mer frequency, TF over GST control). The binding signal (ERG) was 1.15 fold enrichment (6-mer frequency, TF over GST control), the binding signal (ELF1) was 1.15 fold enrichment (6-mer frequency, TF over GST control) and the binding signal (EHF) was 1.18 fold enrichment (6-mer frequency, TF over GST control). The binding signal (SPI1) was 1.14 fold enrichment (6-mer frequency, TF over GST control), the binding signal (SPIB) was 1.31 fold enrichment (6-mer frequency, TF over GST control) and the binding signal (ELK3) was 1.45 fold enrichment (6-mer frequency, TF over GST control).
